# Where “and” joins values, the source holds several entries; their conditions need not be identical. Identical values can stand only once. Like-named read-outs stand apart in the source and are kept apart here.
# Experiments:
# JNK1 = test system: T1, JNK1; conditions: concentration: 1 μM, replicates: in singlicate, n = 1
# T1 construct: gene MAPK8
# JNK2 = test system: T2, JNK2; conditions: concentration: 1 μM, replicates: in singlicate, n = 1
# T2 construct: gene MAPK9
# JNK3 = test system: T3, JNK3; conditions: concentration: 1 μM, replicates: in singlicate, n = 1
# T3 construct: gene MAPK10
# KIT-autoinhibited = conditions: concentration: 1 μM, replicates: in singlicate, n = 1
# KIT = conditions: concentration: 1 μM, replicates: in singlicate, n = 1
# LATS1 = conditions: concentration: 1 μM, replicates: in singlicate, n = 1
# LATS2 = conditions: concentration: 1 μM, replicates: in singlicate, n = 1
# LCK = conditions: concentration: 1 μM, replicates: in singlicate, n = 1
# LIMK1 = conditions: concentration: 1 μM, replicates: in singlicate; n = 1
# LIMK2 = conditions: concentration: 1 μM, replicates: in singlicate, n = 1
# 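Note: KINOMEscan kinase panel screen.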
SMILES,%Inh (JNK1) [%],%Inh (JNK2) [%],%Inh (JNK3) [%],%Inh (KIT-autoinhibited) [%],%Inh (KIT) [%],%Inh (LATS1) [%],%Inh (LATS2) [%],%Inh (LCK) [%],%Inh (LIMK1) [%],%Inh (LIMK2) [%],%Inh (JNK1; 1 µM),%Inh (JNK2; 1 µM),%Inh (JNK3; 1 µM),%Inh (KIT-autoinhibited; 1 µM),%Inh (KIT; 1 µM),%Inh (LATS1; 1 µM),%Inh (LATS2; 1 µM),%Inh (LCK; 1 µM),%Inh (LIMK2; 1 µM)
O=C(Nc1ccccc1)Nc1ccc(Oc2ccc3nccn3n2)cc1,0,0,0,28,95.8,0,0,21,10,14,–,–,–,–,–,–,–,–,–
O=C(Nc1ccccc1F)NC1CCN(c2ccnc(Nc3ccc(F)cc3)n2)C1 (stereo not shown) [GSK1379722],29,31,23,0,5,0,0,14,10,0,–,–,–,–,–,–,–,–,–
Oc1ccc2ncnc(Nc3ccc(OCc4ccccc4)cc3)c2c1 [GI262866],0,0,0,0,48,0,0,2,0,4,–,–,–,–,–,–,–,–,–
COc1ccc(NC(=O)c2ccc(-c3cc(-c4nnc(C)o4)ccc3C)cc2)cc1 [GW595885],20,17,12,0,64,0,0,18,3,0,–,–,–,–,–,–,–,–,–
CC(=O)Nc1n[nH]c2ncc(-c3ccccc3)cc12 [SB-548492],40,17,17,21,67,14,4,30,0,45,–,–,–,–,–,–,–,–,–
Clc1ccc(-c2cc(-c3c[nH]nc3-c3ccccn3)ccn2)cc1 [GW681251],35,30,33,0,54,0,0,13,0,0,–,–,–,–,–,–,–,–,–
COc1ccc(-c2nc3n(c2-c2ccncc2)CCC3)cc1 [SKF-104493],–,–,–,–,–,–,–,–,0,–,46% and 22%,37% and 50%,47% and 65%,0% and 19%,0% and 25%,0% and 19%,16% and 12%,26% and 23%,0% and 3%
NC(=O)c1sc(-n2cnc3ccccc32)cc1OCc1ccccc1F [GSK1024306],3,28,14,0,0,0,0,9,0,20,–,–,–,–,–,–,–,–,–
CNc1nccc(-c2c(-c3ccc(F)cc3)ncn2CCCN2CCOCC2)n1 [SB-222516],12,0,0,4,2,0,0,1,11,95.2,–,–,–,–,–,–,–,–,–
CS(=O)(=O)CCNCc1nc(-c2ccc3ncnc(Nc4ccc(OCc5cccc(F)c5)c(Cl)c4)c3c2)cs1.Cl [GW583340],0,0,0,0,7,0,9,5,0,3,–,–,–,–,–,–,–,–,–
Fc1ccc(-c2ncn(CCCNCc3ccccc3)c2-c2ccncc2)cc1,34,48,57,4,19,30,34,40,10,7,–,–,–,–,–,–,–,–,–
FC(F)(F)c1ccc(-c2cc(-c3c[nH]nc3-c3ccccn3)ccn2)cc1 [GW599550],0,5,0,0,26,0,40,25,7,0,–,–,–,–,–,–,–,–,–
Nc1nc(-c2ccccn2)c(-c2ccnc3ccccc23)s1 [GW548057],0,19,1,3,11,0,23,10,0,9,–,–,–,–,–,–,–,–,–
O=C(NCCCN1CCCC1=O)c1cnc(NCc2cc(Cl)ccc2Cl)nc1NC1CCNCC1,0,0,0,0,0,0,29,15,0,0,–,–,–,–,–,–,–,–,–
Fc1ccc(Nc2nccc(-c3c(-c4ccc(Cl)cc4)nn4ncccc34)n2)cc1F [GW829058],40,63,56,12,38,11,19,11,0,7,–,–,–,–,–,–,–,–,–
Cn1ccc2ncnc(Nc3ccc(Oc4cccc(Cl)c4)c(Cl)c3)c21,8,0,0,0,24,44,0,0,0,6,–,–,–,–,–,–,–,–,–
c1ccc(-c2ccc3c(-c4ccnc(Nc5ccc6c(c5)OCCO6)n4)cnn3n2)cc1 [GW818941],28,4,8,0,10,11,0,22,27,0,–,–,–,–,–,–,–,–,–

SMILES,%Inh (JNK1) [%],%Inh (JNK2) [%],%Inh (JNK3) [%],%Inh (KIT-autoinhibited) [%],%Inh (KIT) [%],%Inh (LATS1) [%],%Inh (LATS2) [%],%Inh (LCK) [%],%Inh (LIMK1) [%],%Inh (LIMK2) [%],%Inh (JNK1; 1 µM),%Inh (JNK2; 1 µM),%Inh (JNK3; 1 µM),%Inh (KIT-autoinhibited; 1 µM),%Inh (KIT; 1 µM),%Inh (LATS1; 1 µM),%Inh (LATS2; 1 µM),%Inh (LCK; 1 µM),%Inh (LIMK2; 1 µM)
COc1cc2ncnc(Nc3ccc(OCc4ccccc4Br)c(Cl)c3)c2cc1OC.Cl [GI261590],15,10,0,0,3,8,3,57,0,3,–,–,–,–,–,–,–,–,–
Nc1nc(-c2cccnc2)c(-c2ccnc3ccccc23)s1 [GW684083],23,29,11,0,23,0,26,17,0,0,–,–,–,–,–,–,–,–,–
Cl.Fc1ccccc1COc1ccc(Nc2ncnc3ccc(-c4nnc(C(F)(F)F)o4)cc23)cc1Cl [GW424170],0,4,0,0,13,0,0,12,0,16,–,–,–,–,–,–,–,–,–
CC(C)(C)OC(=O)NC1CCCN(c2cc(-c3ccc4c(N)n[nH]c4c3)nc(N)n2)C1 (stereo not shown) [GSK2286096],34,21,7,0,8,11,0,0,6,0,–,–,–,–,–,–,–,–,–
Cc1cccc(-c2nc(Nc3ccc4[nH]nnc4c3)c3ccccc3n2)n1 [GW867587],0,0,0,0,0,0,0,7,0,0,–,–,–,–,–,–,–,–,–
Nc1nc(-c2ccc3c(N)n[nH]c3c2)cc(N2CCCCC2)n1 [GSK2228768],5,11,0,0,5,0,0,3,0,0,–,–,–,–,–,–,–,–,–
Clc1cc(Nc2ncnc3cc[nH]c23)ccc1OCc1ccccn1,31,40,53,11,38,14,29,7,0,0,–,–,–,–,–,–,–,–,–
COc1ccc(Nc2nccc(N3CCC(NC(=O)c4cccc(NC(C)=O)c4)C3)n2)cc1 (stereo not shown) [GSK1379732],16,23,26,0,7,0,9,9,0,0,–,–,–,–,–,–,–,–,–
CN1c2ccc(-c3ccc(C(=O)NCCO)cc3)cc2-c2[nH]ncc2S1(=O)=O,14,1,0,17,17,0,11,28,17,7,–,–,–,–,–,–,–,–,–
Cl.Cn1ccc(-c2cccc(Nc3ccnc4cc(-c5nccs5)ccc34)c2)n1 [GW525701],12,13,2,0,33,0,0,3,0,0,–,–,–,–,–,–,–,–,–
Cc1ccc(C)c(NC(=O)NCCNc2ccnc(Nc3ccc(F)cc3)n2)c1 [GSK1379878],13,13,2,0,0,0,0,3,0,0,–,–,–,–,–,–,–,–,–
O=C(Nc1n[nH]c2nc(-c3ccco3)c(Br)cc12)c1ccc(CN2CCCC2)cc1.O=C(O)[C@H](O)[C@@H](O)C(=O)O [SB-742352],0,0,0,0,99.2,0,0,47,26,0,–,–,–,–,–,–,–,–,–
CC(C)(C)c1ccc(-n2cnc3c(N)ncnc32)cc1 [SKF-97263],21,3,1,1,38,0,18,8,8,0,–,–,–,–,–,–,–,–,–
CCc1nc(-c2cccc(C)c2)c(-c2ccnc(NC(=O)c3ccccc3)c2)s1,53,79,93.3,6,21,30,100,0,0,0,–,–,–,–,–,–,–,–,–
Clc1cccc(-c2nc(Nc3ccncc3)c3ccccc3n2)c1 [GW873004],0,0,0,1,10,14,0,31,54,12,–,–,–,–,–,–,–,–,–
FC(F)(F)c1ccc(-c2nn3ncccc3c2-c2ccnc(Nc3cccc(C(F)(F)F)c3)n2)cc1 [GW828205],0,0,0,2,43,0,0,25,0,0,–,–,–,–,–,–,–,–,–
C[C@@H]1CCN(C(=O)CO)C[C@@H]1N(C)c1ncnc2[nH]ccc12,19,0,0,0,12,0,16,20,0,8,–,–,–,–,–,–,–,–,–

# — paper PMC5540273 (PLoS ONE, 2017)
